Shown are actives, neighbours in structure and some others; about 3.7% of the full set was active somewhere.
FBA Mtb inh – inhibits M. tuberculosis FBA enzyme; hit rate 2.3% among 360,000; purified M. tuberculosis FBA, fluorescence read-out; inhibition, % at 1 µM; P9WQA3; in the data active = inhibition above about 27%
Mtb bLac sens – beta-lactam sensitization of Mtb H37Rv | M. tuberculosis H37Rv growth with meropenem, percent inhibition | inhibition, % at 25 µM | AID 434955 | hit rate 0.27% among 330,000; call rule not given here;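 also: growth measured after seven days incubation then overnight dye step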
Rv3671c protease – Rv3671c (M. tuberculosis) protease inhibition. inhibition, % at 5.96 µM. hit rate 0.048% among 320,000; in the data active = inhibition above about 38%;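 also: extracellular domain of Rv3671c used as enzyme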
Target sequence (P9WHR9 whole entry, looked up, the tested form may be a part): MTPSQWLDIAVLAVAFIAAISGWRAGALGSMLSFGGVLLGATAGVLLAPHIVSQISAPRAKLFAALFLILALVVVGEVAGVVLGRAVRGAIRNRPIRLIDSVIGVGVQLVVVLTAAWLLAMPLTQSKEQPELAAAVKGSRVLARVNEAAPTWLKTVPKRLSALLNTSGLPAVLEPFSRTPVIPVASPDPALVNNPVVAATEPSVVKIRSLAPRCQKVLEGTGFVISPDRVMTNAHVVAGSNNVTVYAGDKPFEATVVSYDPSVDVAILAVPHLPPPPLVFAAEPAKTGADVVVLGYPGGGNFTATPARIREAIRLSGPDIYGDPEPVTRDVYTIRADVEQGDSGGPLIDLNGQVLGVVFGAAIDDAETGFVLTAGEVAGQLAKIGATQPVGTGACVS
GDH-TPI inh – GDH-TPI coupled enzyme inhibition counter-screen. GDH-TPI coupled enzyme counterscreen, NADH absorbance. hit rate 1.2% among 360,000. inhibition, % at 4.8 µM. AID 588335; in the data active = inhibition above about 30%
FadD28 FP inh – M. tuberculosis FadD28 bisubstrate binding inhibition. FadD28 bisubstrate probe binding, fluorescence polarization. inhibition, % at 12.5 µM. hit rate 0.22% among 360,000. AID 588549; in the data active = inhibition above about 8.5%, passing the limit was not always enough; inconclusive = no clear call, values can overlap the other calls
UGM FP inh – blocks M. tuberculosis UGM enzyme. P9WIQ1. purified UGM, fluorescence polarization probe displacement. inhibition, % at 10 µM. hit rate 0.06% among 320,000. AID 504406; in the data active = inhibition above about 10%, passing the limit was not always enough; inconclusive = no clear call, values can overlap the other calls
Each line names hits and unclear results; the compound was inactive in the other large screens.

Cc1sc2ncnc(N/N=C/c3ccc(O)cc3)c2c1C	GDH-TPI inh 48
COc1cc2oc(=O)cc(-c3ccc(-c4ccc(N(C)C)cc4)cc3)c2c(OC)c1OC	none (no result: Mtb bLac sens, Rv3671c protease, UGM FP inh)
O=c1cc(CSc2nnnn2-c2ccccc2)[nH]c2[nH]n(-c3ccccc3)c(=O)c12	FadD28 FP inh 8.9
COc1cc(C2NC(=O)NC(c3ccccc3)=C2C(C)=O)c(Cl)cc1OCC(=O)O (configuration not stated)	none
Cc1cc(C(=O)Nc2ccon2)ccc1[N+](=O)[O-]	none
O=C(Nc1ccc(S(=O)(=O)Nc2ncccn2)cc1)C1=COCCO1	none
O=C(O)c1ccc(N/N=C/C=C/c2ccccc2[N+](=O)[O-])cc1	GDH-TPI inh 39
O=C(O)c1ccccc1NSc1ccccc1[N+](=O)[O-]	none
CN(C)c1ccc(C=C2C(=O)OC(C)(C(C)(C)C)OC2=O)cc1 (configuration not stated)	none
Cc1c(CCO)c(=O)n2c([nH]c3ccccc32)c1C#N	FBA Mtb inh active
COc1ccccc1N1CCN(S(=O)(=O)CCNC(=O)c2cccs2)CC1	none (no result: Mtb bLac sens, Rv3671c protease, UGM FP inh)
CCOC(=O)c1sc2nc(CC(=O)OC)nc(N3CCN(c4ccccn4)CC3)c2c1C	none
COc1ccc(C2C=C(C)Nc3nc(SC)nn32)cc1 (configuration not stated)	FBA Mtb inh 149.3
O=C(NCc1cccnc1)c1cc(C2CCCCN2C(=O)c2cccs2)on1 (configuration not stated)	none (no result: Mtb bLac sens, Rv3671c protease, UGM FP inh)
CC(C)NC1(C#N)CCN(Cc2ccccc2)CC1	none (no result: Mtb bLac sens, Rv3671c protease, UGM FP inh)
Cc1cc2ccccc2n1CCNC(=O)c1ccc(Br)o1	none
Cc1ccc(S(=O)(=O)c2cc3c(=O)n4ccccc4nc3n(CCCN3CCOCC3)c2=N)cc1C	FBA Mtb inh 128
CC(=O)N1C[C@@H](CO)[C@@H](N(C)C(=O)C2CCCCC2)C[C@H]1c1ccccc1	none (no result: Mtb bLac sens, Rv3671c protease, GDH-TPI inh, UGM FP inh)
Cc1ccccc1NC(=O)c1cc2c(=O)n3cccc(C)c3nc2s1	none
O=C(OCc1nnc(-c2ccccc2)o1)C1CC(=O)N(CCc2ccccc2)C1 (configuration not stated)	none
CCOc1cc(/C=C/C(=O)c2ccc(O)cc2)ccc1OCC(=O)N(C)C	GDH-TPI inh 46.9
O=c1[nH]c(/C=C/c2ccc([N+](=O)[O-])cc2)c([N+](=O)[O-])c(=O)[nH]1	GDH-TPI inh 31 (no result: Rv3671c protease)
Cc1cccc(NC(=O)CN2C(=O)S/C(=C\c3cccn3-c3cccc(C(=O)O)c3)C2=O)c1	FadD28 FP inh 61.6
Cc1c(C(=O)NCc2cccc([N+](=O)[O-])c2)sc(=O)n1Cc1ccc(C(C)C)cc1	none (no result: Mtb bLac sens, Rv3671c protease, UGM FP inh)
CCOC(=O)N1CCC(NC(=S)Nc2ccc3nc(N4CCN(CC)CC4)cc(C)c3c2)CC1	GDH-TPI inh 35
CNC(=S)N1N=C(c2ccccc2)CC1c1ccc(OC)c(OC)c1 (configuration not stated)	none
Cc1nn(C)c(C)c1CCC(=O)NC1CC(C)(C)Cc2c1cnn2-c1ccccc1 (configuration not stated)	none
Cc1ccc(C(=O)NCC(=O)OCC(=O)N(CC(C)C)c2c(N)n(Cc3ccccc3)c(=O)[nH]c2=O)s1	none (no result: Mtb bLac sens, Rv3671c protease, UGM FP inh)
Cc1cc(=O)oc2cc(OCC(=O)N3CCC(O)CC3)c(Cl)cc12	none
COc1cc(NC(=O)CCl)ccc(=O)c1	GDH-TPI inh 42.5 (no result: Mtb bLac sens, Rv3671c protease, UGM FP inh)
CC(=O)N1CCN(C(=O)COC(=O)/C=C/c2ccccc2[N+](=O)[O-])CC1	none (no result: FadD28 FP inh)
C[C@@H](NCCc1ccc(O)cc1)[C@@H](O)c1ccc(O)cc1	none
O=C(Nc1ncc2c(n1)-c1ccccc1OC2)c1ccccc1Cl	FBA Mtb inh 113.4
Cc1ccc(C)n1C(CC(=O)O)c1ccc(C#N)cc1 (configuration not stated)	FadD28 FP inh 11
CCc1nc2ccc(C(=O)N(C)CCCN(C)C)cn2c1N(C)CCCc1ccccc1	none (no result: Mtb bLac sens, Rv3671c protease, UGM FP inh)
CCC1(OC(=O)CN)C(=O)OCc2c1cc1n(c2=O)Cc2cc3ccccc3nc2-1 (configuration not stated)	FBA Mtb inh active
CCOC(=O)COc1ccc2c(c1)C(=O)CC(C)(c1cccnc1)O2 (configuration not stated)	FBA Mtb inh 59
N#Cc1c(-c2cccs2)cc(-c2ccccn2)nc1N	FBA Mtb inh 78 (no result: Mtb bLac sens)
COc1ccc(C2NC(=O)NC3=C2CCc2ccccc23)cc1 (configuration not stated)	FBA Mtb inh 34
CCCC(C)(C)C(=O)N1CCC1(C)C(=O)Nc1cccc(OC)c1 (configuration not stated)	none (no result: Mtb bLac sens, Rv3671c protease, UGM FP inh)
O=C(O)c1ccc(-c2ccc(/C=C3\NC(=O)N(Cc4ccc(Cl)cc4)C3=O)o2)cc1Cl	FadD28 FP inh 16 (no result: Mtb bLac sens, Rv3671c protease, UGM FP inh)
Cc1sc2ncnc(N/N=C/c3ccccc3O)c2c1C	GDH-TPI inh 35
O=C(Nc1cccc(C(=O)O)c1)/C(=C/c1ccc([N+](=O)[O-])cc1)NC(=O)c1ccccc1	none
COC(=O)C1=CN(Cc2ccc(OC)c(OC)c2)C=C(C(=O)OC)C1c1cccc(OC)c1OC	FBA Mtb inh 140
O=c1cc(CN2CCN(S(=O)(=O)c3cccc(Cl)c3)CC2)c2ccc(O)cc2o1	FBA Mtb inh 118.2
Nc1nc(N)c(N=O)c(OCC2CCCCC2)n1	GDH-TPI inh 34.3
COc1ccc(C(=O)/C=C/Nc2cc(C)on2)cc1	GDH-TPI inh 41.0
O=c1[nH]c(N/N=C/c2ccccc2Br)nnc1-c1ccccc1	GDH-TPI inh 38.6
CCCCn1c(N)c(C(=O)OCC2CCCO2)c2nc3ccccc3nc21 (configuration not stated)	FBA Mtb inh active
CCN(CC)c1ccc(C=C2C(=O)OC(C)(C(C)(C)C)OC2=O)cc1 (configuration not stated)	GDH-TPI inh 36
O=C(NCCCN1CCCC1=O)c1cc(-c2ccc(F)cc2)nc2ccccc12	none
COc1ccc(-c2cc(=O)[nH]c3ccccc23)cc1	UGM FP inh 11.0
CS(=O)c1ccccc1-c1nc(-c2ccc([N+](=O)[O-])cc2)no1 (configuration not stated)	none (no result: Mtb bLac sens, Rv3671c protease, UGM FP inh)
N#CC1(C#N)COC23CCCCC2C1(C#N)C(=N)O3 (configuration not stated)	none
COc1ccccc1CNC(=O)CNC(=O)c1ccc(Br)o1	none
O=c1ccc2c(ccc3ncccc32)o1	none (no result: Mtb bLac sens, Rv3671c protease, UGM FP inh)
Oc1ccccc1/C=N/Nc1nc2ccccc2o1	GDH-TPI inh 50.6
CC1(C)OC(=O)C(=CNc2ccccc2F)C(=O)O1	none
Cc1cc(N/N=C/c2ccccc2O)nc(N2CCOCC2)n1	GDH-TPI inh 64
CCOC(=O)C(c1nc2ccccc2[nH]1)n1c(-c2ccccn2)nc2ccccc21 (configuration not stated)	none (no result: Mtb bLac sens, Rv3671c protease, GDH-TPI inh, UGM FP inh)
Cc1ccc(NC(=O)Cn2c(=O)c(C)nc3ccccc32)cc1	none
CC(C)(C)C(=O)NCc1ccc(C(=O)CSc2nnc3n2CCCCC3)s1	none (no result: Mtb bLac sens, Rv3671c protease, UGM FP inh)
CC(C)=CCn1c2ccc(NC(=O)Nc3cccnc3)cc2c(=O)n1C	FBA Mtb inh 141.4 (no result: Mtb bLac sens, Rv3671c protease, UGM FP inh)
COc1ccc(/C=N/Nc2nonc2N)cc1OC	none
Fc1ccc(C2=CC(c3ccco3)n3ncnc3N2)cc1 (configuration not stated)	FBA Mtb inh 113
COC(=O)c1ccc(COC(=O)CCNS(=O)(=O)c2ccc(C)c(C)c2)cc1	none (no result: Mtb bLac sens, Rv3671c protease, UGM FP inh)
CCOC(=O)c1oc2nc(C(C)C)c3c(c2c1N)CC(C)(C)OC3	FBA Mtb inh 149 (no result: Mtb bLac sens, Rv3671c protease, UGM FP inh)
CCN1CCN(c2nc3ccccc3n3cnnc23)CC1	GDH-TPI inh 32
CCOC(=O)C1=CCC2C(=O)N(CC)C(=O)C12 (configuration not stated)	none (no result: Mtb bLac sens, Rv3671c protease, GDH-TPI inh, UGM FP inh)

Assay outcomes as filed in PubChem.
